Drawing on the supplement of paper PMC10849652, this text covers log2 fold change for nine targets.

Holding throughout (test): log2 fold change, soluble protein after heating vs DMSO (PISA); higher = thermal stabilisation; K562 lysate, 10 uM; active = over 0.2 and 3.5 SD of the protein, either way, in both replicates (recomputed)
Compound in assay [1]: C1=CC=C(C=C1)[C@H](COC2=CC3=C(C=C2)NC(=O)N3)NC(=O)C4=CC=CN(C4=O)CC5=CC(=C(C=C5)F)F
The method, boiled down: (§1)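 Dounce homogenisation of K562 pellets in PBS pH 7.4 with 1 mM MgCl2 produced a crude extract, used at 1 mg/mL protein. Exposure to 10 μM compound lasted 30 min, and aliquots were then heated for 3 min across 48°C-58°C, pooled and brought to 0.5% NP-40 at 4°C. The supernatant after 21,000xg for 90 min was quantified by TMTpro 16plex LC-MS/MS with channel sums equalised. Duplicate values are given as log-two fold change in thermal stability relative to solvent controls.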

Compound in assay [2]: CC1=C(SC2=C1C(=N[C@H](C3=NN=C(N32)C)CC(=O)N)C4=CC=C(C=C4)Cl)C
The method, boiled down: as §1

Compound in assay [3]: CC1=C2C(=CC=C1)N=C(N(C2=O)C3=CC=CC=C3C)CN4C=NC5=C(N=CN=C54)N
The method, boiled down:
as §1

Compound in assay [4]: Cc1sc2c(c1C)C(c1ccc(Cl)cc1)=N[C@@H](CC(=O)OC(C)(C)C)c1nnc(C)n1-2
The method, boiled down:
as §1

Compound in assay [5]: c1ccc([C@@H]2C[C@H]2NC2CCNCC2)cc1
The method, boiled down: as §1

Targets with a hit are over-represented here; the source holds about 8,800 in all. About 0.5% of all pairs of compound and target were hits. A number with no mark means an inactive call.

Sequence of UniProt O75334 (O75334 whole entry, looked up): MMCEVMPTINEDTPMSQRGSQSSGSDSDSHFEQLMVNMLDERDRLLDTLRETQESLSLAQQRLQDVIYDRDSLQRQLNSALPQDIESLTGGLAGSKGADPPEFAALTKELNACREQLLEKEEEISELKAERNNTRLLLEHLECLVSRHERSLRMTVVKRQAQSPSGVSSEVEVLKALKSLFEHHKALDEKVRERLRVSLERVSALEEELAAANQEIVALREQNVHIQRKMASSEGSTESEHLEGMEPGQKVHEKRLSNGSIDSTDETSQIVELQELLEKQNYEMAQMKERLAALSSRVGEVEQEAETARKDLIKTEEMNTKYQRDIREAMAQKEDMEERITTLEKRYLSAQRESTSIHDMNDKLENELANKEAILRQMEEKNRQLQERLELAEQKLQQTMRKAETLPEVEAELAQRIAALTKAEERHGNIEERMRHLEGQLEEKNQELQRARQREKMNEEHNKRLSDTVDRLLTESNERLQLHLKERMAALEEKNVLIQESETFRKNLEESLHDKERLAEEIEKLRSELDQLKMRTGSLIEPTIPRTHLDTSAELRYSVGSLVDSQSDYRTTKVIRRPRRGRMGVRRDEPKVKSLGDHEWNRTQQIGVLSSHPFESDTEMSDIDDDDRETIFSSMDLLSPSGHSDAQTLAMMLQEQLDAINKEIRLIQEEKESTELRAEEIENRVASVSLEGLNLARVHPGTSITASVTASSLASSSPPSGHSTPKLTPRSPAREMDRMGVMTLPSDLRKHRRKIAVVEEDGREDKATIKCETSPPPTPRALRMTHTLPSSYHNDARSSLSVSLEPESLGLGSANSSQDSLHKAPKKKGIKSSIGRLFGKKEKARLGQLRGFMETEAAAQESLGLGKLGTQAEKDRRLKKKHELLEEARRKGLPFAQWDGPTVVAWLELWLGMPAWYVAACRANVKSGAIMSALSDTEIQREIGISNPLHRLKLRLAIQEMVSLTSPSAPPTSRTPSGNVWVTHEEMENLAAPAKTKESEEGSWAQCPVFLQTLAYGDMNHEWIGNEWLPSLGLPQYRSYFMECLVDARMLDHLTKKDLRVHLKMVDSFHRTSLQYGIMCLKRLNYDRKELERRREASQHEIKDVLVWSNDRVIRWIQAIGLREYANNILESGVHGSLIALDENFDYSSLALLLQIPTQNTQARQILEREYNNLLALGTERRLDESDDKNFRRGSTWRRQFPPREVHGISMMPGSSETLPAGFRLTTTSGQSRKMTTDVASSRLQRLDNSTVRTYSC
Sequence of UniProt O00459 (O00459 whole entry, looked up): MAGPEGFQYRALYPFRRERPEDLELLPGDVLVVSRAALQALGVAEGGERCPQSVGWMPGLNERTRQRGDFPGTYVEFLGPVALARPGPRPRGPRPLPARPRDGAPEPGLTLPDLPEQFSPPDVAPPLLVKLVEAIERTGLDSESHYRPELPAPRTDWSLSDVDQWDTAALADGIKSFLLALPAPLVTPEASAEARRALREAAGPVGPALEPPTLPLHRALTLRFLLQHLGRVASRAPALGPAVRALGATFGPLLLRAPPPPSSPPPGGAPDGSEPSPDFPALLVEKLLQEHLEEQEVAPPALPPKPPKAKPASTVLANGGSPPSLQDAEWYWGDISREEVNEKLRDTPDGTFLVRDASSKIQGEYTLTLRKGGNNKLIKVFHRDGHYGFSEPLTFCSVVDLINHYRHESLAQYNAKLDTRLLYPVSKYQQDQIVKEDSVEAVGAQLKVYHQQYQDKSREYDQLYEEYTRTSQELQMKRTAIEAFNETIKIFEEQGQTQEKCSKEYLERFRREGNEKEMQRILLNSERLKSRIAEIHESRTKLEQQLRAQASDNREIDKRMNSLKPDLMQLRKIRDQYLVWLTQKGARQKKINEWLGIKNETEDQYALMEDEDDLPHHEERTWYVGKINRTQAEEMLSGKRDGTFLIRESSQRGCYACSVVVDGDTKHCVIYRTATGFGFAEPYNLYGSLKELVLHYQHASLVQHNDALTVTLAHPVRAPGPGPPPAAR
Sequence of UniProt P42338 (P42338 whole entry, looked up): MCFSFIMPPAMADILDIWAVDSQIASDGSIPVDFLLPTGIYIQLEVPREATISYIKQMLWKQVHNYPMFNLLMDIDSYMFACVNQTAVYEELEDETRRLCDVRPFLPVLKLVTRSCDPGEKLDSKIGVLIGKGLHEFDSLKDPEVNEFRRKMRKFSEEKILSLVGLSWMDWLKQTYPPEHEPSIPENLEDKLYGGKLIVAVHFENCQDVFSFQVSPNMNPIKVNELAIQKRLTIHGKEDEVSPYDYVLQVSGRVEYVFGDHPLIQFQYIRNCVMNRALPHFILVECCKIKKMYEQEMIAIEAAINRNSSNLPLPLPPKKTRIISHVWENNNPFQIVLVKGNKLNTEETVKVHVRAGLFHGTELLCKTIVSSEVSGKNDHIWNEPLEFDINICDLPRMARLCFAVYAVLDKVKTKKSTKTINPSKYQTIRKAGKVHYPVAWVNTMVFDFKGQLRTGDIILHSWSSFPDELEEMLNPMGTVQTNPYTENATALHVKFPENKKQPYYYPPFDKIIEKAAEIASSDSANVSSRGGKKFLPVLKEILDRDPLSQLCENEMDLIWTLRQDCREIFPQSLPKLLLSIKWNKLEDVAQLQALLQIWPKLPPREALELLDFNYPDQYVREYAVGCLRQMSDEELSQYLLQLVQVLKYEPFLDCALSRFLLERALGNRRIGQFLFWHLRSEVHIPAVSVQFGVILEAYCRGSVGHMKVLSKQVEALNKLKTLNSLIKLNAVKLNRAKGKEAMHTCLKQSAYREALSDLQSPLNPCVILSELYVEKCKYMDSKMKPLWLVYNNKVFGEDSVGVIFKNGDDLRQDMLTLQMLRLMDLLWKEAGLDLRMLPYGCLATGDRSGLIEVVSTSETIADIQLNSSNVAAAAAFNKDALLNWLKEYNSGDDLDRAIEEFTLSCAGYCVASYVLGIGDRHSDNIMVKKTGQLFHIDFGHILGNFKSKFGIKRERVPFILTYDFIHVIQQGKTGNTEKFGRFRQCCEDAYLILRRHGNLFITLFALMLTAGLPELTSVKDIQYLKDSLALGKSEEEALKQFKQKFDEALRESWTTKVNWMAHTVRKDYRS
Sequence of UniProt Q14671 (Q14671 whole entry, looked up): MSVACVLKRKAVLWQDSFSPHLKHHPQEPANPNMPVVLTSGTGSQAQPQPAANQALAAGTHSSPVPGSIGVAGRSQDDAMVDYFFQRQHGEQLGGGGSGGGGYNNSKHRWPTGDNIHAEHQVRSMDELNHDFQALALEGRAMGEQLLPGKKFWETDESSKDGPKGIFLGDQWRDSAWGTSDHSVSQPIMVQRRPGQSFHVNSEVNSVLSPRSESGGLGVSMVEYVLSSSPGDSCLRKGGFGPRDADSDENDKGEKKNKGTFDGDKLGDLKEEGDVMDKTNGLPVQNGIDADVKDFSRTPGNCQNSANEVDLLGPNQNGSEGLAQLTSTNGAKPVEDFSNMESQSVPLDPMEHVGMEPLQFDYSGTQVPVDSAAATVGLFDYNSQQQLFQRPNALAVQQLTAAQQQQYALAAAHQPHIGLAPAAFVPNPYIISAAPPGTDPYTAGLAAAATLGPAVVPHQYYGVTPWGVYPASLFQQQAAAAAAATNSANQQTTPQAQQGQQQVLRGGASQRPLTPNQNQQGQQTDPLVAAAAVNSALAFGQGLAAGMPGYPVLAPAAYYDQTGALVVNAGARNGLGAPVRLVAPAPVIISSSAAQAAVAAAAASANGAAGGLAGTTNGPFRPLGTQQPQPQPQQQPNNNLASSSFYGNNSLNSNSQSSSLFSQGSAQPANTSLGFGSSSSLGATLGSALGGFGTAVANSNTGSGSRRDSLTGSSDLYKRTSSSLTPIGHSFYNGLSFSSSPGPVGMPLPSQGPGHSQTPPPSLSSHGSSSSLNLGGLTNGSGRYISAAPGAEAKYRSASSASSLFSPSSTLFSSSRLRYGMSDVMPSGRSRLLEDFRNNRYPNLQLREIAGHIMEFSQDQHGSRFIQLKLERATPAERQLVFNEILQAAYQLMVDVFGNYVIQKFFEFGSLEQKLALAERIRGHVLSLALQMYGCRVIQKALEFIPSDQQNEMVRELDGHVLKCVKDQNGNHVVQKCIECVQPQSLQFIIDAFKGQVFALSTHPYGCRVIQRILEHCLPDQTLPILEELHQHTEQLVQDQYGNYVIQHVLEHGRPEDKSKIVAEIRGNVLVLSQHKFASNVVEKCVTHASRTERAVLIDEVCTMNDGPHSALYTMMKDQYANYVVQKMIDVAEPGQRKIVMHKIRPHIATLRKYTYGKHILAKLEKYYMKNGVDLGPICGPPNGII
Sequence of UniProt P05771 (P05771 whole entry, looked up): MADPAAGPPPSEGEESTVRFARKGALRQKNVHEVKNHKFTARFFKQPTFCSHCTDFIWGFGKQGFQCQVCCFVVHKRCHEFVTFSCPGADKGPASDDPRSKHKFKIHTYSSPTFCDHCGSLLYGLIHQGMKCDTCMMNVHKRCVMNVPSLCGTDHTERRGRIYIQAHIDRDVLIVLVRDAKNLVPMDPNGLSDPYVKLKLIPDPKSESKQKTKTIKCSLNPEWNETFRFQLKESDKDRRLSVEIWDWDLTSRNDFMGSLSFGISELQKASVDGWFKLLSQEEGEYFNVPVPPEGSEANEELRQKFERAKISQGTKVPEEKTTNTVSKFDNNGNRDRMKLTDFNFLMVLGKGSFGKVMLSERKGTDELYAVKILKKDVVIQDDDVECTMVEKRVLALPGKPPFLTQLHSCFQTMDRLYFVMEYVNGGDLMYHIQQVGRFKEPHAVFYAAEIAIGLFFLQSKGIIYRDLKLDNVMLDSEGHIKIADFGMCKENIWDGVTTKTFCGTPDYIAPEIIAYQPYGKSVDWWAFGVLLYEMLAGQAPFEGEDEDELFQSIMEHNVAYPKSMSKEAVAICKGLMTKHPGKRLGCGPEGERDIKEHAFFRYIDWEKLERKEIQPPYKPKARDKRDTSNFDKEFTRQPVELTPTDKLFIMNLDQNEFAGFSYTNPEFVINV
Sequence of UniProt P06454 (P06454 whole entry, looked up): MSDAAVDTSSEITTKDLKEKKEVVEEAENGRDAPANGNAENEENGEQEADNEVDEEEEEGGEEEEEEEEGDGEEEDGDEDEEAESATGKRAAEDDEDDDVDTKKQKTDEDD

For PUM1 isoform 3 (UniProt Q14671), the log2 fold change was -0.057 in assay [1]; 0.048 in assay [2]; 0.024 in assay [3]; -0.003 in assay [4]; 0.054 in assay [5].

Consider PRKCB isoform 2 (UniProt P05771), for which the log2 fold change is -0.007 in assay [1]; -0.022 in assay [2]; 0.086 in assay [3]; 0.07 in assay [4]; -0.005 in assay [5].

Consider PKN1 isoform 2 (UniProt Q16512), for which the log2 fold change in assay [1] was -0.003; in assay [2], 0.017; in assay [3], 0.023; in assay [4], 0.029; in assay [5], 0.022.

Turning to PTGES2 (UniProt Q9H7Z7), the log2 fold change was 0.166 in assay [1]; -0.119 in assay [2]; -0.101 in assay [3]; -0.006 in assay [4]; 0.014 in assay [5].

Consider PIK3R2 (UniProt O00459), for which the log2 fold change in assay [1] was 0.002; in assay [2], -0.058; in assay [3], 0.272; in assay [4], 0.024; in assay [5], -0.007.

In the case of PPFIA2 (UniProt O75334), the log2 fold change in assay [1] was 0.022; in assay [2], 0.041; in assay [3], 0.003; in assay [4], -0.016; in assay [5], -0.132.

Consider PIP4K2C (UniProt Q8TBX8), for which the log2 fold change in assay [1] was -0.12; in assay [2] it was -0.062; in assay [3] it was -0.113; in assay [4], -0.023; in assay [5], -0.011.

Consider PIK3CB (UniProt P42338), for which the log2 fold change in assay [1] was -0.066; in assay [2], -0.054; in assay [3], 0.518 (active); in assay [4], -0.049; in assay [5], -0.033.

Turning to PTMA isoform 2 (UniProt P06454), the log2 fold change in assay [1] was 0.098; in assay [2], -0.016.
